A selection: hits, their analogues and other compounds. The true share with any hit is near 4.3%.
dFosB activator: activators of delta FosB homodimer, primary screen, biochemical, fluorescence polarization, TAMRA-CDK5 oligo, single point; Protein FosB (Mus musculus), P13346; purified delta FosB; percent of positive-control signal above neutral wells; activation, % at 25 µM; hit rate 0.99% among 340,000; AID 493131, 2011;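 active = mean activation above about 17%, with every replicate also reaching it, limit read from the data, passing the limit was not always enough; inconclusive = only one of the two conditions met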
CR mimetic SO: reduction of superoxide in aged yeast, primary screen, HTS | superoxide response (% of plate mean), % at 10 µM | S. cerevisiae aged cells, superoxide DHE fluorescence; stronger effect = lower value | hit rate 0.18% among 330,000 | AID 2690, 2010;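 active = superoxide response under a set limit, about three screen SD below normal, cut at about 65% in these data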;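 also: yeast aged for seven days with compound at 30 °C before DHE staining; 100% = average MFI of all compound-treated wells on the plate with controls excluded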
NALP1 yeast inh: NALP1 inflammasome inhibitors in reconstituted yeast, colorimetric, S. cerevisiae, triplicate retest | inhibition, % at 10 µM | S. cerevisiae NALP1/ASC/caspase-1 growth, X-gal OD620, 72 h | hit rate 0.61% among 280,000 | AID 2071, 2009; in the data active = inhibition mostly above about 24%, no sharp cut-off; inactive = mostly below about 32%
NR3A LBD binder: binders of NR3A ligand-binding domain, primary screen, biophysical, differential scanning fluorimetry, uHTS. AID 1259313, 2017. NR3A LBD differential scanning fluorimetry, Tm shift; 0% = protein alone, 100% = glycine-bound protein. Glutamate receptor ionotropic, NMDA 3A (GRIN3A) ligand-binding domain. hit rate 2.5% among 340,000. Tm shift relative to glycine control, % at 25 µM;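 active = melting temperature shift of at least 10% of the positive control shift, at one fixed dose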
UBC13 polyUb: UBC13 polyubiquitin chain formation inhibitors, primary screen, biochemical, TR-FRET, uHTS; inhibition, % at 20 µM; hit rate 0.47% among 330,000; AID 485273, 2010; in the data active = inhibition above about 45%, passing the limit was not always enough; inconclusive = no clear call, values can overlap the other calls
Target sequence (P61088 whole entry, looked up): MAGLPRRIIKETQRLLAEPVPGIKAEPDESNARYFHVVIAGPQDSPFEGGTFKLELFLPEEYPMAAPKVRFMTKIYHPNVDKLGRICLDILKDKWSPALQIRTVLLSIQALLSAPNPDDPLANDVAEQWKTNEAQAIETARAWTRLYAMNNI
Casp3 UBC13 ctr: CASP3 inhibitor validation, counterassay for project on UBE2N polyubiquitination blockers, biochemical, one dose; shares compounds with UBC13 polyUb; Recombinant caspase-3, Caspase-Glo 3/7 luminescence, 60 min; inhibition, % at 20 µM; hit rate 4% among 1,400;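 active = mean inhibition across replicates above about 26%, limit read from the data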;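 also: plate controls were DMSO with caspase-3 for no effect and DMSO wells lacking enzyme for full effect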
Target sequence (P42574 whole entry, looked up): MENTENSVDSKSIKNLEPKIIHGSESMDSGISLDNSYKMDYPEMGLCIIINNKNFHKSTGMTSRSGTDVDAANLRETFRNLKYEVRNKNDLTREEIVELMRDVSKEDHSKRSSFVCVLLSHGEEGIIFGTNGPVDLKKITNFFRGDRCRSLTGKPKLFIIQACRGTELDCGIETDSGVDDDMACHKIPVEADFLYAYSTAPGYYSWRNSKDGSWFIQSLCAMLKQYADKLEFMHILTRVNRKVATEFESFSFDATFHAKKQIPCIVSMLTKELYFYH
UBC13 confirm: UBC13 polyubiquitination inhibitors, single-point retest, confirmation, biochemical, TR-FRET, single concentration. shares compounds with UBC13 polyUb. inhibition, % at 10 µM. hit rate 68% among 1,400; in the data active = inhibition above about 45%; inconclusive = no clear call, values can overlap the other calls
* = called active by the depositor; ? = inconclusive; · = no result given; ! = not active in a repeat.

SMILES	dFosB activator	CR mimetic SO	NALP1 yeast inh	NR3A LBD binder	UBC13 polyUb	Casp3 UBC13 ctr	UBC13 confirm
CCN(CC)CCOC(=O)c1ccc(NC(=O)c2cn(-c3ccccc3)nc2-c2cccs2)cc1	-62	·	-4	8	96*	-4	111*
Cc1cccc(C)c1NC(=S)NC(C)(C)CO	1	106	·	1	-9	·	·
CCOC(=O)C1=C(COCCN)NC(C)=C(C(=O)OC)C1c1ccccc1Cl (configuration not stated)	-7	113	·	1	61*!	3	37
CC(=O)c1ccc(NC(=O)COc2ccccc2C(=O)Nc2ccc(C)cn2)cc1	-2	97	18	2	0	·	·
CCOc1cc(/C=C2\SC(=O)N(c3ccc(O)cc3)C2=O)ccc1O	-18	104	22	0	-4	·	·
Cc1ccc(S(=O)(=O)N2CCCC(C(=O)NNCC(=O)Nc3cc(F)ccc3F)C2)cc1 (configuration not stated)	-5	113	5	0	48*	3	33
CC(C)C(c1nnnn1Cc1cccs1)N1CCN(C(=O)c2ccco2)CC1 (configuration not stated)	0	124	8	1	1	·	·
CCCCN(CC)CCNC(=O)c1cc2c(=O)n(C)c3ccccc3c2n1C	-13	103	22	-1	57*	-1	53*
CCOc1ccccc1NC(=O)Cn1nnc(C(=O)Nc2ccccc2Cl)c1N	11	·	29	-3	11	·	·
FC(F)(F)c1cc(CCN2CCNC[C@@H]2c2ccccc2)cc(C(F)(F)F)c1	-8	91	·	-1	66*	3	62*
CCc1ccc2nc(N(CCCN(C)C)C(=O)c3ccc(C(=O)c4ccccc4)cc3)sc2c1	-8	107	29	2	74*	-4	108*
Cc1ccc(Cn2cc(C(=O)c3ccc(F)cc3)c(=O)c3cc4c(cc32)OCCO4)cc1	-1	100	33	1	45*	-1	?
c1ccc2c(N3CCCCC3)nc(N3CCCCC3)nc2c1	-8	99	25	-6	9	·	·
COc1cccc(-c2sc3ccccc3c2-c2ccc(OCCN(C)C)cc2)c1	-21	94	·	0	80*	-2	79*
Cc1ccc(-n2c(C)cc(/C=N/NC(=O)c3ccc(CN4CCOCC4)cc3)c2C)cc1	6	86	-10	-1	7	·	·
CC1CCCC(C)N1CC(O)COCc1ccccc1F (configuration not stated)	2	92	11	-2	6	·	·
CCN1CCN(Cc2ccc(NC(=O)c3ccc(C)c(NC(=O)N4CCNC4=O)c3)cc2C(F)(F)F)CC1	-34	100	23	-3	9	·	·
O=C(O)[C@H]1CCCC[C@H]1C(=O)NCCc1ccccc1	0	103	-2	0	67*	0	9
Cn1cnc([N+](=O)[O-])c1NC(C)(C)C	1	99	31	0	-1	·	·
CCOC(=O)c1c(C)[nH]c(C(=O)OCC(=O)Nc2cc(Cl)ccc2OC)c1C	-1	84	9	-5	-8	·	·
O=C(O)C1Oc2ccccc2C1c1ccccc1 (configuration not stated)	7	·	·	-4	·	·	·
O=C(N/N=C/c1cccnc1)C(O)c1ccccc1 (configuration not stated)	4	109	18	5	-7	·	·
CCCC[C@@H]1CNCCN1CCc1cc(C(F)(F)F)cc(C(F)(F)F)c1	-24	·	·	-1	55*	-1	37
CC(=O)N/C(=C\c1ccc(C)o1)C(=O)NCc1ccccc1	-5	91	-7	-1	0	·	·
C[C@H](NC(=O)c1nc[nH]c1C(=O)N[C@@H](CCCCN)C(=O)OC(C)(C)C)C(=O)OCc1ccccc1	-2	103	·	1	31	·	·
SMILES	dFosB activator	CR mimetic SO	NALP1 yeast inh	NR3A LBD binder	UBC13 polyUb	Casp3 UBC13 ctr	UBC13 confirm
C#CCOCCOCCOCCNc1nc(N2CCN(C(=O)CCCCCCCCCCNC(=O)[C@H]([C@@H](C)CC)n3cc(CCCCN=C(N)N)nn3)CC2)nc(N2CCN(C(=O)CCCCCCCCCCNC(=O)[C@@H]([C@H](C)O)n3cc(C)nn3)CC2)n1	4	93	·	3	123*	-2	125*
CN(C)CCCOc1cccc(Oc2ccccc2)c1	4	93	37	0	2	·	·
Cc1ccc2cc(NC(=O)c3ccccc3C)ccc2n1	-9	116	24	-2	5	·	·
C#CCOCCOCCOCCNc1nc(N2CCN(C(=O)[C@H](CO)n3cc([C@@H](N)C(C)C)nn3)CC2)nc(N2CCN(C(=O)[C@H](CCCCN)n3cc([C@@H](N)[C@H](C)CC)nn3)CC2)n1	10	105	·	1	84*	-3	59*
COc1ccc(-c2oc(=O)c3cc(OC)c(OC)cc3c2C#CC2(O)CCCCC2)cc1	1	116	·	13*	47*	4	40
C#CCOCCOCCOCCNc1nc(N2CCN(C(=O)[C@H](CCCN=C(N)N)n3cc(C(N)[C@@H](C)CC)nn3)CC2)nc(N2CCN(C(=O)[C@H](CCCCN)n3cc([C@@H](N)CC(N)=O)nn3)CC2)n1 (some centres not stated)	13	110	·	0	50*	-5	44
COc1cccc(CN(C)C(=O)[C@@H](NC(=O)c2ccc(C)cc2)C(C)C)c1	0	92	14	4	-4	·	·
O=C1C=C(c2ccc3c(c2)OCO3)C[C@@H](c2ccc3c(c2)OCO3)C1	-4	103	·	1	-20	·	·
COC(=O)c1ccc(Cn2c(O)c(N=NC(N)=S)c3ccccc32)o1	-21	106	·	3	69*	2	81*
OCC1(CCc2ccccc2)CCN(Cc2ccccc2Cl)CC1	-11	103	5	2	13	·	·
Nc1ccc(OCCCc2c(N)nc(N)nc2N)cc1	21*	89	8	1	47*	1	64*
